Data on eight compounds can be found in PubChem BioAssay (EPA / NIEHS).

For test [1], the target named is Cellular tumor antigen p53 (Homo sapiens) (UniProt P04637). The test can be described thus: TOX21_p53_BLA_p4_ratio: Tox21 HCT-116 p53 Agonism Beta-lactamase Assay, Ratio, Phase 4 (AID 2283601). The procedure, abridged: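 Signal is the blue/green (460nm/530nm) ratio of cleaved versus uncleaved CCF4-AM substrate, read after 2 h substrate loading. Cells were HCT116 carrying the p53-responsive beta-lactamase reporter, dosed 16 h at 37C, 5% CO2; CellTiter-Glo measured in parallel.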

Test [2] in a line: Tanguay_ZF_120hpf_MORT_legacy: (Legacy) Oregon State University Tanguay Lab 120 Hour Post-fertilization zebrafish Assay for Mortality (AID 2283633).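 As to AC50: fitted as increase in binary mortality versus DMSO negative control.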 The procedure, abridged:
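5D WT zebrafish, chorion removed 4 hpf; 1 embryo/well from 6 hpf; static exposure to 120 hpf, 28C, dark, sealed. Final DMSO 0.64%. Readout: binary mortality, brightfield, 24 + 120 hpf; DMSO as negative control.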

Test [3] is described as follows: Tanguay_ZF_120hpf_YSE_legacy: (Legacy) Oregon State University Tanguay Lab 120 Hour Post-fertilization zebrafish Assay for Yolk Sac Edema (AID 2283634).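 As to AC50: actives raise the incidence of yolk sac edema above the DMSO baseline.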 The procedure, abridged:
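Dechorionate (pronase, 4 hpf) → place one 6 hpf embryo per well → static compound exposure, sealed and foil-covered, 28C, to 120 hpf → record yolk sac edema as present or absent. Final DMSO 0.64%.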

Test [4] can be described thus: Tanguay_ZF_120hpf_AXIS_legacy: (Legacy) Oregon State University Tanguay Lab 120 Hour Post-fertilization zebrafish Assay for Body Axis Malformation (AID 2283635).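 As to AC50: potency for an increased fraction of larvae scored with body axis malformation.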 The procedure, abridged: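 Chorion is removed with pronase at 4 hpf, then single 6 hpf embryos are dosed (final DMSO 0.64%) and held statically at 28C in sealed, foil-covered plates. At 120 hpf body axis malformation is recorded as present or absent.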

The nature of test [5]: Tanguay_ZF_120hpf_EYE_legacy: (Legacy) Oregon State University Tanguay Lab 120 Hour Post-fertilization zebrafish Assay for Eye Malformation (AID 2283636). The procedure, abridged:
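Read-out is binary presence or absence of eye malformation, scored by brightfield microscopy at 120 hpf. Single larvae were exposed from 6 hpf in embryo medium containing 0.64% DMSO, with DMSO as baseline.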

Test [6] is described as follows: Tanguay_ZF_120hpf_SNOU_legacy: (Legacy) Oregon State University Tanguay Lab 120 Hour Post-fertilization zebrafish Assay for Snout Malformation (AID 2283637). Summed up:
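Snout malformation read as a yes/no call on brightfield images of 120 hpf larvae (Tropical 5D strain). Static exposure began at 6 hpf on dechorionated embryos in 0.64% DMSO, with gain of signal analysed versus DMSO controls.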

A short description of test [7]: Tanguay_ZF_120hpf_JAW_legacy: (Legacy) Oregon State University Tanguay Lab 120 Hour Post-fertilization zebrafish Assay for Jaw Malformation (AID 2283638).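 As to AC50: active means more embryos with jaw malformation than DMSO controls.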 Summed up: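 Steps: dechorionate 4 hpf embryos (pronase); plate 1/well at 6 hpf; add test chemical, 0.64% DMSO final; seal, cover, hold at 28C statically to 120 hpf; score jaw defect presence/absence microscopically. Dead embryos not scored.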

Test [8] in a line: Tanguay_ZF_120hpf_OTIC_legacy: (Legacy) Oregon State University Tanguay Lab 120 Hour Post-fertilization zebrafish Assay for Otic Vesicle Malformation (AID 2283639). The procedure, abridged:
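Otic vesicle malformation is read as a yes/no morphology call at 120 hpf. Exposure is static at 28C with 0.64% (vol/vol) DMSO; embryos that die are excluded from non-mortality endpoints.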

Test [9] is described as follows: Tanguay_ZF_120hpf_PE_legacy: (Legacy) Oregon State University Tanguay Lab 120 Hour Post-fertilization zebrafish Assay for Pericardial Edema (AID 2283640).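 As to AC50: potency for increased incidence of pericardial edema versus DMSO baseline.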 Summed up: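 Embryos from wild-type 5D adults were staged, then dosed in 0.64% DMSO. They were kept sealed in the dark at 28C until 120 hpf. Pericardial edema was then recorded as present or absent.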
The nature of test [10]: Tanguay_ZF_120hpf_BRAI_legacy: (Legacy) Oregon State University Tanguay Lab 120 Hour Post-fertilization zebrafish Assay for Brain Malformation (AID 2283641). The procedure, abridged: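 Wild-type 5D larvae, static waterborne exposure to 120 hpf, 28C, 0.64% v/v DMSO. Brightfield scoring of brain defects, binary; dead embryos excluded. Positive ctrl 5uM trimethyltin chloride.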

The nature of test [11]: Tanguay_ZF_120hpf_SOMI_legacy: (Legacy) Oregon State University Tanguay Lab 120 Hour Post-fertilization zebrafish Assay for Somite Malformation (AID 2283647). The procedure, abridged:
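Read-out: presence or absence of somite malformation in 120 hpf larvae, gain-of-signal relative to DMSO baseline. Embryos lacked chorion (pronase, 4 hpf) and were exposed statically from 6 hpf at 28C; dead larvae not scored.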

Test [12] in a line: Tanguay_ZF_120hpf_PFIN_legacy: (Legacy) Oregon State University Tanguay Lab 120 Hour Post-fertilization zebrafish Assay for Pectoral Fin Malformation (AID 2283648).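 Also: each larva judged yes or no for fin defect by brightfield with dead larvae skipped.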 Summed up: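 5D WT zebrafish; pronase dechorionation 4 hpf; 1 embryo/well at 6 hpf; static exposure to 120 hpf, 28C, sealed, foil-covered; final DMSO 0.64% v/v; 5 uM trimethyltin chloride positive control; fin defect scored yes/no.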

Test [13] in a line: Tanguay_ZF_120hpf_CFIN_legacy: (Legacy) Oregon State University Tanguay Lab 120 Hour Post-fertilization zebrafish Assay for Caudal Fin Malformation (AID 2283649). The procedure, abridged: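 Binary presence or absence of caudal fin malformation at 120 hpf, read by brightfield microscopy, with DMSO as baseline. Larvae came from 5D wild-type embryos exposed statically from 6 hpf at 28C after pronase dechorionation.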

Test [14] is described as follows: Tanguay_ZF_120hpf_PIG_legacy: (Legacy) Oregon State University Tanguay Lab 120 Hour Post-fertilization zebrafish Assay for Pigmentation Malformation (AID 2283650). The procedure, abridged:
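Pronase dechorionation at 4 hpf; embryos plated at 6 hpf, one per well; static exposure, sealed and foil-covered, 28C, to 120 hpf; pigmentation read by brightfield, binary; DMSO 0.64% baseline, 5uM trimethyltin chloride positive control.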

Test [15] in a line: Tanguay_ZF_120hpf_CIRC_legacy: (Legacy) Oregon State University Tanguay Lab 120 Hour Post-fertilization zebrafish Assay for Circulatory Malformation (AID 2283651). Summed up: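 Using wild-type Tropical 5D zebrafish, we exposed dechorionated embryos from 6 to 120 hpf in embryo medium with 0.64% DMSO. Circulatory defects were scored as present or absent; 5uM trimethyltin chloride served as positive control.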

Test [16] is described as follows: Tanguay_ZF_120hpf_SWIM_legacy: (Legacy) Oregon State University Tanguay Lab 120 Hour Post-fertilization zebrafish Assay for Swim Bladder Malformation (AID 2283654).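 Also: swim bladder malformation in each larva scored yes or no under brightfield.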 The procedure, abridged: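 Embryos lacking chorions were exposed individually and statically to test chemical from 6 to 120 hpf at 28C, with 0.64% DMSO as vehicle. At 120 hpf, swim bladder malformation was recorded as present or absent by brightfield microscopy.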

Test [17] in a line: Tanguay_ZF_120hpf_NC_legacy: (Legacy) Oregon State University Tanguay Lab 120 Hour Post-fertilization zebrafish Assay for Notochord and Tail Malformation (AID 2283656). Summed up: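 Dechorionated 5D zebrafish, 1/well from 6 hpf; static exposure to 120 hpf, 28C, sealed, dark; final DMSO 0.64% v/v. NC scored binary (present/absent); dead embryos not scored. Fit vs DMSO baseline, gain direction.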

The nature of test [18]: Tanguay_ZF_120hpf_TRUN_legacy: (Legacy) Oregon State University Tanguay Lab 120 Hour Post-fertilization zebrafish Assay for Truncated Body (AID 2283655). Summed up: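 Truncated body is recorded as a binary endpoint at 120 hpf by brightfield imaging of wild-type 5D larvae. Exposure runs statically from 6 hpf at 28C with 0.64% DMSO; embryos dying earlier are not scored.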

Results filed as inconclusive are left out. Calls of active or inactive are those of the source. The calls were made as follows: active = hit-call score of the fitted dose curve at least 0.9, where 1 is the maximum; inconclusive = response in the unintended direction; inactive = score below 0.9.

Chain of Cellular tumor antigen p53 (Homo sapiens) (P04637 whole entry, looked up): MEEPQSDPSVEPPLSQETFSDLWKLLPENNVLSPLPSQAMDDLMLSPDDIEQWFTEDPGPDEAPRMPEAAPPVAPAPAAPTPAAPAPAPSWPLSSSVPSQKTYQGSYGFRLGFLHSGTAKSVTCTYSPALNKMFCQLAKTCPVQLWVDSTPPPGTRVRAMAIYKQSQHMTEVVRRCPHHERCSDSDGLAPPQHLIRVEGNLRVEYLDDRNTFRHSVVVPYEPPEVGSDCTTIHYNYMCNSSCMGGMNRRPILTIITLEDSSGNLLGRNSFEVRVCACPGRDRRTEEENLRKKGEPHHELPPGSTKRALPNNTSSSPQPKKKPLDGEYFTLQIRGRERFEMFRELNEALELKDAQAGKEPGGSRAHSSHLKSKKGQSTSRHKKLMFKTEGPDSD

Take `CC(C)NC(=O)N1CC(=O)N(c2cc(Cl)cc(Cl)c2)C1=O`: the result in test [1], in test [2], in test [3], in test [4], in test [5] and in [6] was inactive. Besides, the compound was called inactive in test [7], in test [8], in test [9], in test [10], in test [11] and in test [12]. Besides, the compound was called inactive in [13], in test [14], in [15], in test [16] and in test [17].
Consider `COc1ccc(-c2ccccc2)cc1NNC(=O)OC(C)C`, for which the result in test [1], in test [2], in [3], in test [4], in test [5] and in test [6] was inactive. Moreover, the outcome in test [7], in test [8], in test [9], in [10], in test [11] and in test [12] was inactive. In addition, the result in test [13], in test [14], in test [15], in [16], in [18] and in test [17] was inactive.
For the compound `O=C(Nc1ccccc1-c1ccc(Cl)cc1)c1cccnc1Cl`, the outcome in test [1], in test [2], in [3], in test [4], in test [5] and in test [6] was inactive. In addition, the result in [7], in test [8], in test [9], in test [10], in test [11] and in test [12] was inactive. The result in test [14], in test [15], in [16] and in [18] was inactive.
Turning to `CCOc1nc(C(Cl)(Cl)Cl)ns1`, the outcome in test [1], in [2], in [3], in test [4], in [5] and in [6] was inactive. The result in test [7], in test [9], in test [10], in test [11], in [13] and in [14] was inactive. The call in test [16] and in test [18] was inactive.
The AC50 is the midpoint of the concentration-response curve, whichever way the signal moves. Regarding `COCC(C)N(C(=O)CCl)c1c(C)csc1C` (centres undefined), the result in [1] and in test [17] was inactive. In addition, the half-maximal activity concentration (AC50) was 36.4 µM (active) in [2]; 18.3 µM (active) in [3]; 27.3 µM (active) in test [4]; 24.8 µM (active) in test [5]; 8.23 µM (active) in [6]; 25.6 µM (active) in test [7]. Besides, the AC50 is 8.94 µM (active) in test [8]; 31 µM (active) in test [9]; 8.88 µM (active) in [10]; 30.4 µM (active) in test [11]; 35.6 µM (active) in test [12]; 36.2 µM (active) in [13]. Moreover, the concentration at half-maximal activity (AC50) is 8.81 µM (active) in test [14], 24.5 µM (active) in test [15], 8.24 µM (active) in test [16] and 30.8 µM (active) in test [18].
Regarding `CCNC(=O)NC(=O)C(C#N)=NOC`, the AC50 in test [3] is 37.8 µM (active); in test [4], 46 µM (active); in test [5], 51.5 µM (active); in [6] it was 24.5 µM (active); in test [7], 19.6 µM (active); in test [9], 47 µM (active). For the same compound, the AC50 is 41.6 µM (active) in test [11], 45.6 µM (active) in test [12] and 53.2 µM (active) in [16]. Further, the compound was classed as inactive in [8], in test [10], in test [13], in test [15], in test [18] and in test [17].
For the compound `CSC(=O)c1c(C(F)F)nc(C(F)(F)F)c(C(=O)SC)c1CC(C)C`, the outcome in test [2], in test [3], in test [4], in test [5], in test [6] and in test [7] was inactive. For the same compound, the compound was called inactive in test [8], in test [9], in test [10], in test [11], in [12] and in test [13]. For the same compound, the result in [15], in [16], in [18] and in test [17] was inactive.
In the case of `CCCCC(O)(Cn1cncn1)c1ccc(Cl)cc1Cl` (centres undefined), the AC50 in test [1] is 87 µM (active). The call in [2], in test [3], in test [4], in test [6], in [7] and in test [8] was inactive. Also, the compound was classed as inactive in test [9], in test [11], in test [12], in test [14], in [15] and in test [16]. Moreover, the result in [18] and in test [17] was inactive.
